In article PMC4336329 (PLoS ONE, 2015):
Screen size: about 310,000 compounds; about 14,000 (4.5%) showed an effect of 50% or more. Effects have a minus sign here. Many of the other results were omitted from the sample, so strong results are more common in it than they were.

biological target: human ether-à-go-go-related gene (hERG) potassium channel (human, UniProt Q12809); experiment: primary screen, population patch clamp on CHO cells stably expressing hERG; higher = less effect of the substance
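Also: peak tail current of the secondary pulse compared with the same well before compound.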

Sequence of human ether-à-go-go-related gene (hERG) potassium channel (Q12809 whole entry, looked up): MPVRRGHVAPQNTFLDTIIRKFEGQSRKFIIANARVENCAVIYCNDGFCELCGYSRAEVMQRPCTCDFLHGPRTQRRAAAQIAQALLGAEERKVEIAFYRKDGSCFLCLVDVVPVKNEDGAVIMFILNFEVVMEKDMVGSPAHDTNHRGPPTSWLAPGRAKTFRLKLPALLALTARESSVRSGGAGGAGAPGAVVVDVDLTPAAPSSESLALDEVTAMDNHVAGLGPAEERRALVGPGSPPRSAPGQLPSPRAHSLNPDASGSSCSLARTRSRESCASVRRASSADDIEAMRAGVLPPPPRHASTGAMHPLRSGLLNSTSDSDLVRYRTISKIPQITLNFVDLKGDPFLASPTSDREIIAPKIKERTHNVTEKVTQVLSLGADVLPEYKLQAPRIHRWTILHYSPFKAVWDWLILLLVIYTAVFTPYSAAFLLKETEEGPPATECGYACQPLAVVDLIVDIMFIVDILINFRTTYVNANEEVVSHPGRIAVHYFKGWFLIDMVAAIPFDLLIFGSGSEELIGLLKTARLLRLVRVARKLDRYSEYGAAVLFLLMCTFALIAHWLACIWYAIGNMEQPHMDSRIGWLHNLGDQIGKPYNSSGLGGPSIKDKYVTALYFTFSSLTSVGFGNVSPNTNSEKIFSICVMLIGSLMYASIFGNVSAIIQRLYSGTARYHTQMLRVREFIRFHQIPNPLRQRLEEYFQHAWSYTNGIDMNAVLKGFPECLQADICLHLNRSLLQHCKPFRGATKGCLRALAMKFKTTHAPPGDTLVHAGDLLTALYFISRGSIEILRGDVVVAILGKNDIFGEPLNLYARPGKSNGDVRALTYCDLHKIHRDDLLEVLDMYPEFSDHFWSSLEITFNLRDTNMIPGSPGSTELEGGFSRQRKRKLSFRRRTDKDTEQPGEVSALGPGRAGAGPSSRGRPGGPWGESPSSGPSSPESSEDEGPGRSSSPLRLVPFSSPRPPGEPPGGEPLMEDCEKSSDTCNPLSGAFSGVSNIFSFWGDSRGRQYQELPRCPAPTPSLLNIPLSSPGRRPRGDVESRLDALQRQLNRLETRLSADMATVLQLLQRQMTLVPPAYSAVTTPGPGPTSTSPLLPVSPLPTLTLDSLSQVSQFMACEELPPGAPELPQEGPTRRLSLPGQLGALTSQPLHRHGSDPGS

Row | Compound | hERG current change (%, negative = inhibition) at 10uM
1 | COC(=O)c1c(C)oc(C)c1S(=O)(=O)N1CCCCC1 | 9.1%
2 | COC(=O)c1ccc(OC(=O)C2CSC3(C)CCC(=O)N23)cc1 (centres unmarked) | -1.4%
3 | CCCCCn1c(CCNC(=O)CCC)nc2ccccc21 | -57.2%
4 | CN(C)CCN(Cc1ccco1)C(=O)c1oc2ccccc2c1NC(=O)COc1ccccc1 | -88.7%
5 | C=C1CC[C@@]2(O)[C@H]3Cc4ccc(O)c5c4[C@@]2(CCN3CC2CC2)[C@H]1O5 | -2.73%
6 | O=C(CCCC(=O)N(CC(=O)NC1CCCCC1)Cc1ccc2c(c1)OCO2)Nc1ccccn1 | -54.3%
7 | CC(C)(C)OC(=O)N1CCC(c2c(C(=O)NC3CC3)cnn2-c2ccccc2)CC1 | -22.9%
8 | O=C(Nc1ccc2c(c1)OCCO2)c1ccc(S(=O)(=O)N2CCCCC2)cc1 | 4.38%
9 | Cc1[nH][nH]c(=O)c1C(c1cc([N+](=O)[O-])ccc1O)c1c(C)[nH][nH]c1=O | -62.5%
10 | CCOC(=O)n1c(=O)n(Cc2ccc(Cl)cc2Cl)c2ccccc21 | -3.22%
11 | O=C(NCc1ccccn1)c1cccc(NS(=O)(=O)c2ccc(Br)cc2)c1 | -19.8%
12 | O=C(O)CCC(=O)N1CCN(c2ccc(C(=O)c3ccc(F)cc3)cc2)CC1 | 0.927%
13 | Nc1c(CO)nnn1-c1ccccc1 | 4.7%
14 | Cc1cccc2cc(CN(CC3CCCO3)C(=S)Nc3ccccc3)c(=O)[nH]c12 (centres unmarked) | 2.39%
15 | CC(=O)c1ccc(-c2ccc(C(=O)NC3CCCCCC3)o2)cc1 | 26%
16 | COCCNS(=O)(=O)c1cccc2cccnc12 | 11.6%
17 | CN(C)c1ccc(/C=C(\C#N)c2ccccn2)cc1 | -6.97%
18 | Cn1nnnc1SCc1nc2scc(-c3ccccc3)c2c(=O)[nH]1 | -3.59%
19 | CCOC(=O)c1c(NC(=O)c2cccs2)sc(CC)c1-c1cccs1 | -11%
20 | Cc1ccc(-c2nc(CSCC(=O)NCCCN3CCOCC3)c(C)o2)cc1 | 14.1%
21 | Cc1ccc(NC(=S)N(CCN(C)C)Cc2cc3cc(C)ccc3[nH]c2=O)cc1 | -43.5%
22 | CCOC(=O)N1CCN(C(=O)c2ccc(OC)c(OC)c2)CC1 | 18.5%
23 | CCCN(Cc1nnc(-c2ccccc2Cl)o1)C(=O)c1cc2ccccc2o1 | -17%
24 | COc1ccc(/C=N/NC(=O)c2cc(OC)c(OC)c(OC)c2)cc1CN1CCc2cc(OC)c(OC)cc2C1C (centres unmarked) | -73.4%
25 | CCCNC(=O)c1cc(-c2ccccc2)c(N2CCCCC2)s1 | 14.2%

Row | Compound | hERG current change (%, negative = inhibition) at 10uM
26 | COc1ccc(-n2nc3c(c2NC(=O)CCCCl)CSC3)cc1 | -1.78%
27 | COc1cc(OC)cc(OC(=O)c2cccc(S(=O)(=O)N3CCN(C)CC3)c2)c1 | -14.1%
28 | O=P(Oc1ccccc1)(Oc1ccccc1)c1ccccc1 | -21.8%
29 | NS(=O)(=O)c1ccc2nc(NC(=O)Nc3ccc(F)cc3)sc2c1 | 6.61%
30 | COc1ccc(Cl)cc1NC(=S)NNC(=O)c1cccnc1 | 36.9%
31 | Cc1ccc(CN(C(=O)c2cc3ccccc3oc2=O)C2CCS(=O)(=O)C2)cc1 (centres unmarked) | -34%
32 | O=CNc1ccccc1 | 14.6%
33 | O=C(CSc1nc2ccccc2[nH]1)Nc1ccc(N2CCOCC2)cc1 | 8.65%
34 | CCCCn1cnc2sc3c(c2c1=N)CCCC3 | -52.1%
35 | COc1ccc(CN2CCC(n3nccc3NC(=O)C3CCCC3)CC2)cc1 | -68.9%
36 | CNC1=C(N(C(C)=O)c2ccc(Br)cc2)C(=O)c2ccccc2C1=O | 11.5%
37 | COc1cccc(C(=O)NCCCN2CCN(CCCNC(=O)c3cccc(OC)c3)CC2)c1 | -85.4%
38 | CCOc1cc(C(=O)NC2CC(C)(C)NC(C)(C)C2)cc(OCC)c1OCC | 20%
39 | O=C1CC2(CCN(C(=O)c3c(F)cccc3F)CC2)Oc2ccccc21 | -34.2%
40 | O=C(NCCN1CCCC1)c1ccc(CS(=O)(=O)c2c(Cl)cccc2Cl)o1 | -45.5%
41 | O=C(Cn1nnc(-c2ccccc2-n2cnnn2)n1)NCc1ccccc1 | -5.93%
42 | O=C1CC(N2CCN(C/C=C/c3ccccc3)CC2)C(=O)N1Cc1cccs1 (centres unmarked) | -74.8%
43 | O=C(NN1C(=O)/C(=C/C=C/c2ccco2)SC1=S)c1ccncc1 | 15.3%
44 | COc1ccc(CN2CCC(C(=O)Nc3ccc(Oc4cccnc4)cc3)CC2)c(C)c1C | -36.8%
45 | COc1ccc(C(=O)N/C(=C/c2cccs2)C(=O)NN)cc1OC | 13.7%
46 | O=C(CN1CCN(C(=O)c2ccco2)CC1)Nc1ccccc1 | -13.9%
47 | CCn1c(SCC(=O)Nc2cccc(OC)c2)nc2ccccc2c1=O | -47.1%
48 | Cc1nc2ncnn2c(N2CCC(C(=O)NCC3CCCO3)CC2)c1Cc1ccccc1 (centres unmarked) | -17.6%
49 | CCSC(C)CC1C/C(=N/O)c2c(CC)noc2C1 (centres unmarked) | -24.2%
50 | c1ccc(COc2ccccc2CNC2CCCC2)cc1 | -39.7%
